The text below walks through data of the supplement of paper PMC6411743.

± gives the standard deviation of the averaged measurements. Of roughly 5,400 targets only a part is listed; those with the largest changes were picked by preference.

Chain of UniProt Q13227 (Q13227 whole entry, one chain of several): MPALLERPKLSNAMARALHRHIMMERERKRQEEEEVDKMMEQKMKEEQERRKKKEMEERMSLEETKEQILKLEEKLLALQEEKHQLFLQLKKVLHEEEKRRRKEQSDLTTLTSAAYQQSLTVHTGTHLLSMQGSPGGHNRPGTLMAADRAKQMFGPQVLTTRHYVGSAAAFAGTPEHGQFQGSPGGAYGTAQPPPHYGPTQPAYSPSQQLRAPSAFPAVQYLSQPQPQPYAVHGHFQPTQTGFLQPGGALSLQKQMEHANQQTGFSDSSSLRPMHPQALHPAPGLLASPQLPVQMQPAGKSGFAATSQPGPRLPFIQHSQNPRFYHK
Chain of UniProt P51114 (P51114 whole entry): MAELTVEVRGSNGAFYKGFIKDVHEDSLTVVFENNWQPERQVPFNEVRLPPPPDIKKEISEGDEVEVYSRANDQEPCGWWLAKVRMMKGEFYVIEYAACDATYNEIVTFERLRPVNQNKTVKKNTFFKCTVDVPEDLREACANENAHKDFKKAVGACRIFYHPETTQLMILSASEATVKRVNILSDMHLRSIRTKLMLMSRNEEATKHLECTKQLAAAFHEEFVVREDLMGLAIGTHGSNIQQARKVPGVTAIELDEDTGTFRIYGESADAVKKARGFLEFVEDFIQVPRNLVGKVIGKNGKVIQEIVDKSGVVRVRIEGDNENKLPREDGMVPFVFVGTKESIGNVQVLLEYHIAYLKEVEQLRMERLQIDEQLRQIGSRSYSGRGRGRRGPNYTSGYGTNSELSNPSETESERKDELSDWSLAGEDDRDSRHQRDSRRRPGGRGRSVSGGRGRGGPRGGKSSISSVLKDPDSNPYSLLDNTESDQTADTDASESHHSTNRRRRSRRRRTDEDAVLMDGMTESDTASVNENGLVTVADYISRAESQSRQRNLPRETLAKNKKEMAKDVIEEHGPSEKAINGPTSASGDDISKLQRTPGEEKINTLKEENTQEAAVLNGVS
Chain of UniProt P46109 (P46109 whole entry): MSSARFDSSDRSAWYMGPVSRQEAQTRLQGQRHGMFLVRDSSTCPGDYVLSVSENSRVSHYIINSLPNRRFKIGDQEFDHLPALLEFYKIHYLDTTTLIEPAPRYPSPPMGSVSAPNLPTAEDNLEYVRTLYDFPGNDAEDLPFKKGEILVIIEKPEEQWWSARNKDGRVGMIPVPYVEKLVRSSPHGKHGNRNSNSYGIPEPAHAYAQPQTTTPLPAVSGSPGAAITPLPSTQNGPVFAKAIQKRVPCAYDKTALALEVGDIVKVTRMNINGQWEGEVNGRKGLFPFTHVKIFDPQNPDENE
Chain of UniProt O00567 (O00567 whole entry): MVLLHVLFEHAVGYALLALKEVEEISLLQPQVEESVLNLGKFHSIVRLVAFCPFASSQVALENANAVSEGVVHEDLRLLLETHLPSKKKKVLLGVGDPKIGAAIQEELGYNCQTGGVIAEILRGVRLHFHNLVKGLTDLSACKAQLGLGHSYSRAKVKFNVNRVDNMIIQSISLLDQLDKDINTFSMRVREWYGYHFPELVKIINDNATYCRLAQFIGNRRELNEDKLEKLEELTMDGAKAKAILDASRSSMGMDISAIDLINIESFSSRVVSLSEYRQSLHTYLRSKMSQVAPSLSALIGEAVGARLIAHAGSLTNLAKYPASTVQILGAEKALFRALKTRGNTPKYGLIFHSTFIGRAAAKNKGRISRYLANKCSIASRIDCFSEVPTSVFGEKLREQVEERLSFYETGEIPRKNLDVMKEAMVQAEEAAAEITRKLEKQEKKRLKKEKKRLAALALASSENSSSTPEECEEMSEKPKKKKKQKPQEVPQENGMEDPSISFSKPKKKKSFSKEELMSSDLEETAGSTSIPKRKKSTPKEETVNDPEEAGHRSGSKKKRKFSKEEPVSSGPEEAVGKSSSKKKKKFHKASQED
Chain of UniProt P54578 (P54578 whole entry): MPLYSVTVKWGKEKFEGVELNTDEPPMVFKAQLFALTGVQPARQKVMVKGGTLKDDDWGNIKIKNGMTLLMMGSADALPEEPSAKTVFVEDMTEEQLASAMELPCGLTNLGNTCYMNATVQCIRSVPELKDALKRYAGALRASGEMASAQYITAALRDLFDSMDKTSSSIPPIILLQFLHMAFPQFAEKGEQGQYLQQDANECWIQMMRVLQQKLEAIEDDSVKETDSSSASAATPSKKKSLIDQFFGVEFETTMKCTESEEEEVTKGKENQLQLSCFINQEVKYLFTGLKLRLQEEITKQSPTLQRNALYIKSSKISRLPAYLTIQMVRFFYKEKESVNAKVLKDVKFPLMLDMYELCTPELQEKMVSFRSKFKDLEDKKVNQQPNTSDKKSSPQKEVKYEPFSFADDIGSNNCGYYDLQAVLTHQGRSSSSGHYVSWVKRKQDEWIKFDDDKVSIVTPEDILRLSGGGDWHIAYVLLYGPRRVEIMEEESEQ
Chain of UniProt O15111 (O15111 whole entry): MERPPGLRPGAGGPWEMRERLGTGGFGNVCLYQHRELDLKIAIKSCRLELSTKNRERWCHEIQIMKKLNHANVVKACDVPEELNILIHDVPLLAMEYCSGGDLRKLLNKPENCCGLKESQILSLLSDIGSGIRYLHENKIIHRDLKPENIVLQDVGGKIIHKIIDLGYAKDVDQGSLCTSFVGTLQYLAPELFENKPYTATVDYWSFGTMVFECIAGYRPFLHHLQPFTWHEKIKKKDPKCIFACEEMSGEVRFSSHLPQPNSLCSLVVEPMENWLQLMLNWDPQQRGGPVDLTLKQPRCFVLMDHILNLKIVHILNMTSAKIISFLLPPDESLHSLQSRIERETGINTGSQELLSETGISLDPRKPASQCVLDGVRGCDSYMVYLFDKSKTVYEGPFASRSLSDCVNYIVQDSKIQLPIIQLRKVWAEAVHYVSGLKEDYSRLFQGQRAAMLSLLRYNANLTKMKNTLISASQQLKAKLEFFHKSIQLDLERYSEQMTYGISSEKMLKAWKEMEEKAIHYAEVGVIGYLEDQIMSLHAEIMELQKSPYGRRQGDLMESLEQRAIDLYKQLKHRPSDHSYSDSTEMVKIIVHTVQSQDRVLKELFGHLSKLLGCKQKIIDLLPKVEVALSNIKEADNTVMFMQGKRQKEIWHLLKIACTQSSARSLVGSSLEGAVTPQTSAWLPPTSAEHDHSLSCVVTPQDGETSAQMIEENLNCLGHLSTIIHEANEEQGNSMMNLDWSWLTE
Chain of UniProt P17812 (P17812 whole entry): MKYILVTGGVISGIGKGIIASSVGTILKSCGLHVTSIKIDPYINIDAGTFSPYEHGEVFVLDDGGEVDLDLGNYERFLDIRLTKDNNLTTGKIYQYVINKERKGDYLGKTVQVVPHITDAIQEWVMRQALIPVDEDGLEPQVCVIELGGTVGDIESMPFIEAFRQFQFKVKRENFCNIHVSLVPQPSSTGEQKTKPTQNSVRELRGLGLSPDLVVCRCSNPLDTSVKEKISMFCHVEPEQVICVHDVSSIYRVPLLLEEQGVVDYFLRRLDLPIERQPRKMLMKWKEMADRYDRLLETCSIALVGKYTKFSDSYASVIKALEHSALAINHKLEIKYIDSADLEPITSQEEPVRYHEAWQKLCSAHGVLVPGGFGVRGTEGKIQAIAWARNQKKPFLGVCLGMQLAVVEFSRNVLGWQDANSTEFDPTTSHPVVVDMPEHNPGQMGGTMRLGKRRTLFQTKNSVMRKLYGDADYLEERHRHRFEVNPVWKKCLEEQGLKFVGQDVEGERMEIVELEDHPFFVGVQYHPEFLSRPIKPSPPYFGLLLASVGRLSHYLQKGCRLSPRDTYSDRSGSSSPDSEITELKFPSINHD
Chain of UniProt P22830 (P22830 whole entry, one chain of several): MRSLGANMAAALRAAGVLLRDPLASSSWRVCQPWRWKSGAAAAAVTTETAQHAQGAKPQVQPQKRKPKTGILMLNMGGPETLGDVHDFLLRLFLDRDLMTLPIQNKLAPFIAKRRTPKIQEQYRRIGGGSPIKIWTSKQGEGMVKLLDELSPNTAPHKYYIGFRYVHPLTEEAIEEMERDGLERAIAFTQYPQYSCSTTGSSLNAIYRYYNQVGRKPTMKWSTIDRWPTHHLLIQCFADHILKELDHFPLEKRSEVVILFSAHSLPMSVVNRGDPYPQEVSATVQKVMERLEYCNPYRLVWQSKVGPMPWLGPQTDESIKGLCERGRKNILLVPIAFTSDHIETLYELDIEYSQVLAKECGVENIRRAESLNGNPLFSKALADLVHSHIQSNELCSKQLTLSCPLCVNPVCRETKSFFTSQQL
Chain of UniProt O60669 (O60669 whole entry): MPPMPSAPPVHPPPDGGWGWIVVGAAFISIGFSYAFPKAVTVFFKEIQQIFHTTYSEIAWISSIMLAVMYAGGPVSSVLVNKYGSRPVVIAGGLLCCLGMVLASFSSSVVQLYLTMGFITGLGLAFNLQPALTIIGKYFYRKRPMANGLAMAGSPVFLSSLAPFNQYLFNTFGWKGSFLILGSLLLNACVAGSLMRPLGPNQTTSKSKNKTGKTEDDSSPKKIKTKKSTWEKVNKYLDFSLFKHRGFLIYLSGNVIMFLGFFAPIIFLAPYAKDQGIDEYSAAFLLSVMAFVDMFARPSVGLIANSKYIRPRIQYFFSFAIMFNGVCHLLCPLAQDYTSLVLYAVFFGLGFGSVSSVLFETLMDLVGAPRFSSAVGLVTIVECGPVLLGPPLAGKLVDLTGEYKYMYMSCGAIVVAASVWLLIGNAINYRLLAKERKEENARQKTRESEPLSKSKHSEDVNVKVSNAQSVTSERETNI
Chain of UniProt Q9BRQ6 (Q9BRQ6 whole entry, one chain of several): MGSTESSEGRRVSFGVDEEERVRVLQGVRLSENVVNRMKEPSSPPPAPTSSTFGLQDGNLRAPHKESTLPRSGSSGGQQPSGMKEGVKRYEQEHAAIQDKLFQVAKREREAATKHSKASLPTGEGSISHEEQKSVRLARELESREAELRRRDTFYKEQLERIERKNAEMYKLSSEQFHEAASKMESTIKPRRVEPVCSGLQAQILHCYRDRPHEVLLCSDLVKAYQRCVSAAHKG
Chain of UniProt P17096 (P17096 whole entry): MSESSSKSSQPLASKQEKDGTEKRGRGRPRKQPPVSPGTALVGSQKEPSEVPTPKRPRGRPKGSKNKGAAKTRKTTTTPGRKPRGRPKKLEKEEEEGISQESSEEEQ

Compound in this test: Nc1nc2c(ncn2[C@@H]2O[C@H](COP(=O)(O)OP(=O)(O)OP(=O)(O)O)[C@@H](O)[C@H]2O)c(=O)[nH]1 [guanosine triphosphate]
As to the kind of experiment: NP40-soluble protein abundance relative to vehicle (solubility fold change) (ratio); higher = more soluble protein in presence of GTP. The conditions noted are these: concentration: 1mM. An outline of the steps:
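Across three independent experiments, values are fold changes against the detergent-processed vehicle for each replicate, based on vsn-normalised intensities. The samples were Jurkat crude lysate treated with eight concentrations (0.1 to 10 mM) for 10 min at room temperature and then 3 min at 37 °C. Lysate was solubilised with 0.8% NP40 and benzonase, ultracentrifuged, and the supernatant analysed by TMT-labelled LC-MS/MS.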
As to UniProt O43665|O43665-2|O43665-3, the NP40-soluble protein abundance is 0.872 ± 0.14.
As for UniProt O00567, the NP40-soluble protein abundance was found to be 1.1 ± 0.087.
Under ARID1A (UniProt O14497) stands 1.08 ± 0.055; under J3QTA6|Q9BRQ6 (UniProt Q9BRQ6), 1.12 ± 0.14; under AKR1A1 (UniProt P14550), 0.888 ± 0.04.
The result for J3QQJ5|Q9Y2L5 (UniProt Q9Y2L5) reads 1.05 ± 0.091; that for UniProt P17096|P17096-2, 1.21 ± 0.081; that for AK4 (UniProt P27144), 1.03 ± 0.042.
Under UniProt P12931|P12931-2 stands 0.955 ± 0.018.
For UniProt O14776|O14776-2, the NP40-soluble protein abundance is 0.979 ± 0.047.
Under UniProt P17812 stands 0.924 ± 0.05.
Under NUDT2 (UniProt P50583) stands 0.884 ± 0.15.
In the case of CRKL (UniProt P46109), the NP40-soluble protein abundance was determined as 0.967 ± 0.092.
On to “UniProt P11388|P11388-2|P11388-3|P11388-4”, for which the NP40-soluble protein abundance stood at 1.2 ± 0.022.
The result for NUP62 (UniProt P37198) reads 1.01 ± 0.021; that for K7EPN2|P22830|P22830-2 (UniProt P22830), 0.972 ± 0.015.
The result for UniProt O15111 reads 0.963 ± 0.052; that for UniProt O60508|Q5SRN1, 1.09 ± 0.022.
Under SLC16A7 (UniProt O60669) stands 1.143 ± 0.0046.
Take FXR1 (UniProt P51114): the NP40-soluble protein abundance worked out at 1.31 ± 0.042.
As for “P15531-2|P22392-2|Q32Q12 (UniProt Q32Q12+P22392+P15531)”, the NP40-soluble protein abundance stood at 0.903 ± 0.045.
Under UniProt P54578|P54578-2 stands 0.935 ± 0.027; under M0R2S1|P62987 (UniProt P62987), 1.01 ± 0.17.
The result for RPL21 (UniProt P46778) reads 1.05 ± 0.12; that for “I3L3Y9|I3L4X7|Q13227|Q13227-2 (UniProt Q13227)”, 1.01 ± 0.13.
The result for PPT1 (UniProt P50897) reads 0.968 ± 0.083.
In the case of URB1 (UniProt O60287), the NP40-soluble protein abundance turned out to be 1.21 ± 0.076.
